Luciferase inh = Photinus pyralis luciferase inhibition. P08659. purified P. pyralis luciferase, luminescence, biochemical. 76,000 compounds, 2.5% hits. Potency, µM (titrated, usually from 115 µM), hits mostly inhibitors; note: potency is the fitted concentration of half-maximal effect; nearly all actives have a fitted effect of over 65% in size
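Inhibitors were tested against purified firefly luciferase in a biochemical, low-substrate format (both substrates at 10uM) and luminescence measured with a CCD imager.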
NIH3T3 tox = NIH 3T3 cell cytotoxicity | NIH 3T3 viability, CellTiter-Glo ATP luminescence, 48-72 h | Potency, µM (titrated, usually from 96.7 µM), for the others: at the highest dose activity change, negative = cytotoxicity, actives largely listed as inhibitors | 94,000 compounds, 4.3% hits; note: potency is the fitted concentration of half-maximal effect; nearly all actives have a fitted effect of over 55% in size
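NIH 3T3 cells at 400 cells/well received 23 nL of compound by pintool and were incubated 48 or 72 h at 37 °C. Viability was read as ATP-coupled CellTiter-Glo luminescence.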
HEK293 tox = cytotoxic compounds in HEK 293 cells | HEK 293 viability, ATP luminescence (CellTiter-Glo), 48-72 h | Potency, µM (titrated, usually from 115 µM), without a hit: at the top dose activity change, negative = cytotoxicity, usual class: inhibitors | 94,000 compounds, 6.6% hits | AID 1345083; note: potency is the fitted concentration of half-maximal effect; nearly all actives have a fitted effect of over 60% in size
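HEK 293 cells at 250 cells/well were exposed to compounds by pintool transfer for 48 or 72 hr at 37 degree Celsius, 5% CO2. Viability was read as ATP-coupled luminescence with CellTiter-Glo after 10 min at room temperature.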
HEK293 viab = reduces viability of HEK-293 SNCA reporter cells. HEK-293-SNCA-luc viability, GF-AFC fluorescence, 24 h. Potency, µM (highest dose often 57.1 µM), for the others: at the top dose activity change, negative = cytotoxicity, hits mostly cytotoxic. 150,000 compounds, 0.12% hits;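 note: potency is the fitted concentration of half-maximal effect; 0% = DMSO-treated cells and -100% = medium-only wells without cells; nearly all actives have a fitted effect of over 30% in size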
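HEK-293-SNCA-luc cells (1500/well) plated 24 h, then exposed 24 h to a dilution series; GF-AFC added 30 min at 37C, fluorescence 405/540 nm; normalised to medium-only and DMSO wells, Hill fit.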
SNCA expr inhib = SNCA gene expression inhibition | 140,000 compounds, 0.17% hits | Potency, µM (top dose mostly 57.2 µM), for inactives: top-dose activity change, negative = inhibition, most hits filed as inhibitors | HEK-293 SNCA-luciferase knock-in, luminescence, 24 h;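 note: potency is the fitted concentration of half-maximal effect; plate controls were DMSO cells for no effect and cell-free wells for full effect; nearly all actives have a fitted effect of over 45% in size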
IP6K1 inh = inhibitors of human IP6K1. Q92551. IP6K1 kinase, ADP-Glo luminescence, 2 h; active compounds read low. 140,000 compounds, 0.81% hits. AID 1645851. activity change, % (series mostly up to about 58 µM); in the data active = activity change below about -25%
Target sequence (Q92551 whole entry, looked up): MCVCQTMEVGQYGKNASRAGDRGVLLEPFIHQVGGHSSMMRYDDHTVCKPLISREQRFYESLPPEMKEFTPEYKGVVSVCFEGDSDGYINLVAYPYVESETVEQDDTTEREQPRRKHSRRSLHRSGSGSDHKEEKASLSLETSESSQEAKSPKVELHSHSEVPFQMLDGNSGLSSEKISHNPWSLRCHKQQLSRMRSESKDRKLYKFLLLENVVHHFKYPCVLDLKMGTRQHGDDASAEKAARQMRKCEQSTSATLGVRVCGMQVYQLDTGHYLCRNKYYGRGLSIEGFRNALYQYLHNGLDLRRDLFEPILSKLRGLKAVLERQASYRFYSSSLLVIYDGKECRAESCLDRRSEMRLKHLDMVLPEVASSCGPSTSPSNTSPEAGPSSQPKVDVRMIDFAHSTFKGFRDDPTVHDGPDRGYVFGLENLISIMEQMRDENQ
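ADP-Glo luminescence measures ADP made by human IP6K1 during a 2 h RT reaction with ATP/IP6 (mix at 1.3 mM/130 uM); top library doses 57.5 and 19.1 uM final.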
Starred values were filed as active, the others as inactive; i = inactive; ? = inconclusive; · = no result shown; [ ] = dose if it differs, or a comment. Shown are actives, neighbours in structure and some others; about 7.3% of the full set was active somewhere. Unless noted, calls come from the whole dose curve; as a rule, active = well fitted curve in the direction sought with a large enough effect; inconclusive = small, poorly fitted or top-dose-only effect, or another doubt; inactive = no such curve, though single readings can be large; an effect the other way counts as inactive or inconclusive. Unless noted, % is set by controls: 0 for no effect and ±100 for the full control effect.

SMILES | Luciferase inh | NIH3T3 tox | HEK293 tox | HEK293 viab | SNCA expr inhib | IP6K1 inh
COCCN1C[C@H]2COc3ccc(C)cc3[C@H]2N(C(=O)CC(C)C)CCC1=O | · | ? | ? | · | · | -10.1
COc1ccc(C(CC(=O)N2CCCC2)c2c[nH]c3ccccc23)cc1 (configuration not stated) | ? | -29.1% | ? | -7.3% | 12.5% | 11.2
COc1ccccc1CN1Cc2cc(NC(=O)c3ccc4c(c3)OCO4)ccc2OC(C)C1=O (configuration not stated) | i | ? | 39.8µM* | -1.3% | -8.9% | -9.1
Cc1ccc(-c2noc([C@@H]3Cc4nc[nH]c4CN3C(=O)Nc3ccc(Cl)cc3)n2)cc1 | 39.8µM* | ? | ? | -25.5%[87.6 µM] | -44.4%[87.6 µM] | 14.0
Cc1cn2nc(C(=O)NC3CCCCC3)cc2c(N2CCCC2)n1 | i | -7.4% | -2.9% | -4.7% | -23.5% | -3.3
COc1ccccc1-c1cccc(C(=O)N2CCN([S+](=O)([O-])c3ccccc3)CC2)c1 | · | ? | 31.6µM* | 7.0%[12.5 µM] | -29.0% | -5.9
COc1ccc(NC(=O)O[C@@H]2C=C[C@H](c3c(C)nn(-c4ccccc4C)c3C)C2)cc1 | i | ? | ? | -5.2%[87.6 µM] | 4.1%[87.6 µM] | -2.5
COc1ccc(CN2C(=O)[C@@H]3C[C@@H](CN3Cc3ccccc3)Oc3ccccc32)cc1 | i | ? | 50.1µM* | ? | ? | -12.1
O=C(NCc1ccccc1Cl)C1CCCN(c2ccnc3ccnn23)C1 (configuration not stated) | · | ? | ? | ? | -0.9%[87.6 µM] | 0.1
Cc1ccc(CN2CCN(c3cc(NCCO)ncn3)CC2CCO)cc1 (configuration not stated) | i | -18.8% | -1.1% | 1.3% | 8.3% | 2.7
CCC(c1cccs1)N1C(=O)[C@H]2CN(CCC(C)C)C[C@H]2C1=O (some centres not stated) | i | -28.4% | ? | ? | 3.55µM* | 1.0
Cc1ccc(S(=O)(=O)N2CCCC(Cn3c(C4CC4)nc4cccnc43)C2)cc1F (configuration not stated) | i | -20.7% | ? | -13.7% | -3.1% | -6.2
O=C(NCCc1noc(-c2ccncc2)n1)C1CCCO1 (configuration not stated) | i | -16.1% | -5.1% | -1.5% | 3.8% | 57.6
CCOc1ccc(C(=O)N2CCN(c3nnc4ccc(C(F)(F)F)cn34)CC2)cc1 | i | ? | i | -4.7% | -26.1% | 15.4
Cc1nn2c(c1-c1ccccc1Oc1ccccc1)N(C(=O)Cc1ccc(O)cc1)CCC2 | i | 79.4µM* | 89.1µM* | ? | ? | 1.7
COc1cc(F)cc(-c2cccc(CCOc3cnc4c(ccn4CC(=O)O)c3)c2)c1 | i | ? | ? | -1.0%[87.6 µM] | -11.1%[87.6 µM] | -10.0
CC(=O)N1CC2(Cc3ccccc31)CN(C(=O)c1cccc(Cl)c1)C2 | i | -22.4% | -16.7% | 8.3% | -6.6% | -5.7
O=C(NCC(F)(F)F)c1cc(C2CC2)nc2c1c(C1CCCN1)nn2-c1ccccc1 (configuration not stated) | · | 22.4µM* | ? | -9.2% | 2.2% | 18.7
COc1ccc(-c2ccc3ncc(Nc4cccc(C(F)(F)F)c4)n3n2)cn1 | i | ? | 44.7µM* | 10.6%[87.6 µM] | -12.6%[87.6 µM] | -20.6
Cc1nn2c(c1-c1ccccc1N1CCCC1)N(C(=O)c1cc3ccccc3n1C)CCC2 | i | 35.5µM* | 50.1µM* | ? | ? | 12.0
COc1ccc(OC)c(S(=O)(=O)N2CCC(Cc3ncc(C)n3C3CC3)C2)c1 (configuration not stated) | i | -4.3% | -5.4% | -11.3% | -10.9% | -17.6
CCCCN1CCN(c2nc(-c3ccccc3)nc3c2CCNC3)CC1=O | i | ? | 79.4µM* | -15.1% | -6.9% | 9.3
CC(C)NC(=O)c1coc(COc2ccc3c(c2)C(c2cccc(F)c2)N(C(=O)C2CC2)CC3)n1 (configuration not stated) | i | 22.4µM* | ? | -24.9% | -37.8% | -9.5
COc1ccc(-c2cc(N3CCC(NC(=O)c4ccc(Cl)s4)CC3)n[nH]2)cc1 | i | ? | 25.1µM* | -7.6% | -22.5% | 16.5
Cc1ccc2nc([C@H]3CCN(C(=O)c4ccccc4)C3)[nH]c2c1 | i | -2.0%[174 µM] | ? | 2.4%[87.6 µM] | ? | -3.5
SMILES | Luciferase inh | NIH3T3 tox | HEK293 tox | HEK293 viab | SNCA expr inhib | IP6K1 inh
O=C(c1ccc(F)c(F)c1)N1CCCC(n2cc(-c3nc(-c4ccccc4)no3)nn2)C1 (configuration not stated) | ? | ? | 44.7µM* | -3.9% | 67.7% | -6.0
Cc1cc(C)c(CNC(=O)c2nc(-c3cncnc3)cc3c2ccn3C(C)C)c(=O)[nH]1 | i | ? | ? | 1.1%[87.6 µM] | -7.3%[87.6 µM] | -1.4
O=C(C1CCCCC1)N1CCC(C2CCN(Cc3cccc(F)c3F)CC2)C1 (configuration not stated) | i | ? | 79.4µM* | -8.0% | -10.4% | 0.5
COc1ccccc1-c1nccc2c(=O)cc(-c3ccccn3)oc12 | i | ? | ? | -15.5%[87.6 µM] | ? | -17.3
CSc1ccc(-c2cccc(CN3CCC(N[S+](=O)([O-])c4c(C)noc4C)CC3)c2)cc1 | · | 14.1µM* | ? | · | · | 22.4
CCN(CC)Cc1nc(C2(O)CCN(C(=O)Nc3ccc(F)cc3)CC2)cs1 | i | -10.5%[174 µM] | -3.3%[172 µM] | 0.1%[87.6 µM] | 28.1%[87.6 µM] | 1.4
O=C([C@@H]1C[C@H](Oc2cccnc2)CN1C(=O)CC1CCCCC1)N1CCOCC1 | i | -15.3% | -13.3% | -11.0% | 3.2% | 3.7
CC(C)Oc1ccc(CNC(=O)c2ccc(Cn3ccn4nc5c(c4c3=O)CCCC5)cc2)cc1 | i | ? | 35.5µM* | -7.2% | -23.2% | 4.0
CC(C)CCN1CCCC2(C1)C(=NC1CCCCC1)NC(=O)N2c1cccnc1 (configuration not stated) | · | ? | ? | -12.6% | -8.6% | -5.1
CCc1cc(=O)n(CC(=O)N2CCN(c3ccccc3OC)CC2)c(-c2ccccc2)n1 | i | ? | 39.8µM* | ? | -36.1% | -1.1
O=C(NC1CCCN(c2cc(-c3ccccc3)[nH]n2)C1)c1ccccc1 (configuration not stated) | ? | ? | ? | -14.2% | 100.5% | 26.5
COC(=O)[C@@H]1Cc2c([nH]c3ccccc23)[C@H]2C[C@@H](NCc3cccnc3)C[C@@H](c3ccc(F)c(F)c3)N21 | i | ? | 25.1µM* | -15.7% | -18.1% | -0.5
COc1ccc(NC(=O)c2cnc[nH]2)cc1 | · | · | · | -11.9% | 14.1µM* | -3.1

Bioassay records: PubChem, National Center for Advancing Translational Sciences (NCATS)
